Screens (PubChem BioAssay)
Only some compounds are listed: those with a hit (about 3.6% of all), similar ones and a draw of the others.
AmpC detergent = AmpC beta-lactamase inhibition with detergent present; P00811; AmpC hydrolysis of nitrocefin, absorbance 480 nm, 0.01% Triton; Potency, µM (highest dose often 114 µM), for inactives: at the highest dose activity change, negative = inhibition, usual class: inhibitors; 370,000 tested, 0.041% active;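 further: 0% = no-compound wells and -100% = no-enzyme wells; nearly all actives have a fitted effect of over 25% in size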
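20 mM phosphate pH 7.0 + 0.01% (detergent screen) or 0.0001% Triton X-100; 5.3 nM AmpC reagent; cpd preinc 15 min RT; nitrocefin (800 uM stock) to start; A480 q20 s × 4 min; Activity was normalised to no-enzyme and no-compound control wells.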
Giardia FBPA inh-1 = blocks Giardia fructose-bisphosphate aldolase activity; A8B2U2; 290,000 tested, 0.71% active; Potency, µM (titrated, usually from 59.6 µM), without a hit: at the top dose activity, negative = inhibition, usual class: inhibitors; purified Giardia FBPA; further: nearly all actives have a fitted effect of over 55% in size
Target sequence (A8B2U2 whole entry, looked up): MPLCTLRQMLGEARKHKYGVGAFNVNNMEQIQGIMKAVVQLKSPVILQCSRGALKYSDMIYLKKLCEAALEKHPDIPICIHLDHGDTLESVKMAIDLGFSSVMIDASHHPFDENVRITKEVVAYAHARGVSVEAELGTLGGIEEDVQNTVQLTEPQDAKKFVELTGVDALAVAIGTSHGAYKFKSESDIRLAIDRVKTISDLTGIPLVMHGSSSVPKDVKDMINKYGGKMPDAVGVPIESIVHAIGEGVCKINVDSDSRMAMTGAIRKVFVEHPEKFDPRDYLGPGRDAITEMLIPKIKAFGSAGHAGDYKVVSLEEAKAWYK
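Giardia FBPA (40 nM reagent) was preincubated 10 min at RT with compound (up to 57.5 uM final), then substrate plus GAPDH/TPI/NAD/arsenate coupling system with diaphorase/resazurin was added; resorufin fluorescence (525/598 nm) was read after 20 min.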
AmpC no deterg = AmpC beta-lactamase inhibition without detergent | AmpC nitrocefin hydrolysis, absorbance 480 nm, 0.0001% Triton | P00811 | AID 485341 | Potency, µM (titrated, usually from 57.1 µM), for inactives: at the top dose activity change, negative = inhibition, most hits filed as inhibitors | 330,000 tested, 0.52% active;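 further: plate controls were no compound for no effect and no enzyme for full effect; nearly all actives have a fitted effect of over 20% in size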
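20 mM phosphate pH 7.0 + 0.01% (detergent screen) or 0.0001% Triton X-100; 5.3 nM AmpC reagent; cpd preinc 15 min RT; nitrocefin (800 uM stock) to start; A480 q20 s × 4 min; Activity was normalised to no-enzyme and no-compound control wells.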
Sm TGR inh = blocks Schistosoma mansoni thioredoxin glutathione reductase | Q962Y6 | purified TGR, DTNB reduction, TNB absorbance 405 nm | Potency, µM (titrated, usually from 114 µM), without a hit: top-dose activity change, negative = inhibition, actives largely listed as inhibitors | 360,000 tested, 3% active; further: nearly all actives have a fitted effect of over 60% in size
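Kinetic colorimetric format: TGR-catalysed, NADPH-driven DTNB reduction monitored via TNB absorbance. Enzyme dispensed at 20 nM; compound exposure 15 min at room temperature before reaction start.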
Giardia growth = inhibitors of Giardia lamblia growth; Giardia lamblia trophozoite growth inhibition; 1,500 tested, 5% active; AID 2785; Potency, µM (series often up to 57.5 µM), for inactives: top-dose activity change, negative = inhibition, usual class: inhibitors; shares compounds with Giardia FBPA inh-1;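 further: trophozoites exposed to compound for 48 h at 37 °C; nearly all actives have a fitted effect of over 70% in size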
Mammalian tox = toxic to mammalian cells in Giardia aldolase counter-screen | shares compounds with Giardia FBPA inh-1 | mammalian cell viability counter-screen, qHTS | Potency, µM (top dose mostly 57.5 µM), for the others: at the top dose viability change, negative = toxicity, most hits filed as inhibitors | 1,500 tested, 4% active;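 further: Chinese hamster ovary cells used as mammalian cytotoxicity surrogate; viability measured as cellular ATP by luminescence; compound exposure lasted 48 h before reading; nearly all actives have a fitted effect of over 60% in size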
Giardia FBPA inh-2 = confirmation of Giardia fructose-bisphosphate aldolase inhibitors. shares compounds with Giardia FBPA inh-1. purified Giardia aldolase enzyme activity, qHTS. Potency, µM (top dose mostly 57.5 µM), for the others: at the top dose activity change, negative = inhibition, most hits filed as inhibitors. 1,500 tested, 5% active; further: nearly all actives have a fitted effect of over 45% in size
Rabbit aldolase = selectivity test for Giardia aldolase inhibitors: rabbit aldolase; shares compounds with Giardia FBPA inh-1; Rabbit muscle FBPA enzyme inhibition, selectivity counter-screen; Potency, µM (doses to about 57.5 µM), for the others: at the highest dose activity, negative = inhibition, most hits filed as inhibitors; 1,500 tested, 4% active; further: nearly all actives have a fitted effect of over 60% in size
Target sequence (P00883 whole entry, looked up): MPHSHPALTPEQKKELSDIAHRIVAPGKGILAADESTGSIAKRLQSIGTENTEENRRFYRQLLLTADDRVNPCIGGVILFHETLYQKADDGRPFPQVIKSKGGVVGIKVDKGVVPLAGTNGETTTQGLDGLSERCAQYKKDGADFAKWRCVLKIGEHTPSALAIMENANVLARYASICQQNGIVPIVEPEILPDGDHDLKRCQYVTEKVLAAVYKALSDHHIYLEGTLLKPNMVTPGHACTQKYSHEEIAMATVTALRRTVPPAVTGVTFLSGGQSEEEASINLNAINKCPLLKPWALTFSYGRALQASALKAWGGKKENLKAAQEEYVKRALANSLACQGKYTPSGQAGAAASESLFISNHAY
GAPDH counter = counter-screen for Giardia aldolase inhibitors: GAPDH coupling enzyme; GAPDH coupling enzyme counterscreen, biochemical, qHTS; shares compounds with Giardia FBPA inh-1; Potency, µM (series often up to 57.5 µM), without a hit: at the highest dose activity change, negative = inhibition, most hits filed as inhibitors; 1,500 tested, 6% active; further: nearly all actives have a fitted effect of over 55% in size
Starred values were filed as active, the others as inactive; ? = inconclusive; . = no result given; [ ] = remark or other dose. The call rests on the fitted dose curve; in most records, active means well fitted curve in the direction sought with a large enough effect; inconclusive means small, poorly fitted or top-dose-only effect, or another doubt; inactive means no such curve, though single readings can be large; an effect the other way counts as inactive or inconclusive. Unless noted, on the % scale 0 is the no-effect control and ±100 the full control effect; potency means the concentration at half of the fitted maximal effect.

SMILES	AmpC detergent	Giardia FBPA inh-1	AmpC no deterg	Sm TGR inh	Giardia growth	Mammalian tox	Giardia FBPA inh-2	Rabbit aldolase	GAPDH counter
COCCN1C(=O)N(c2cccc(C)c2)C(=O)C1CC(=O)Nc1ccc(OC)cc1 (stereo unspecified)	-1%	-3%	-9%	?	.	.	.	.	.
Cc1nn(C)c(C(=O)NC(=S)Nc2ccc([N+](=O)[O-])cc2)c1Cl	2%	13µM*	-14%	-10%	-1%[10.4 µM]	-9%	5%	7%	17%
COc1ccccc1OCC(=O)NNC(=O)c1cnccn1	-4%	16µM*	-9%	27%	?	3%	-1%	-1%	7%
COc1ccccc1N(CCC#N)C(=O)COC(=O)CCC(=O)c1ccc(F)cc1	?	.	92%	-9%	.	.	.	.	.
CNCCC1Sc2ccccc2Oc2ccccc21 (stereo unspecified)	?	18µM*	1%	-2%	-9%	4%	-2%	4%	5%
COc1cc(C(=O)NC(=S)Nc2ccc([N+](=O)[O-])cc2)cc(OC)c1OC	-5%	13µM*	-13%	1%	-25%	-3%	11%	8%	5%
Cc1cccc(C(=O)Nc2nnc(C3=COCCO3)o2)c1	7%	18µM*	-12%	-16%	?	-1%	-4%	-5%	0%
N#Cc1c(-c2ccc(F)cc2)cc(-c2ccccc2)nc1SCC(=O)NCC(=O)O	-7%	7.1µM*	15%	6%	21%[38.3 µM]	15%	-2%	6%	15%
COc1cc(CN2CCN(Cc3ccco3)CC2)cc(OC)c1	3%	14µM*	-12%	-14%	?	-8%	4%	8%	0%
CCN(CC(=O)NCc1ccc(F)cc1)C(=O)CN1CCN(c2ccc(OC)cc2)CC1	2%	7.9µM*	3%	6%	-17%	5%	-8%	-10%	1%
CCC1Oc2ccccc2N(CC(=O)NCCN2CCc3ccccc3C2)C1=O (stereo unspecified)	2%	16µM*	49%	21%	-22%	18%	6%	9%	1%
CC(=O)c1cn(CC(=O)NCc2ccco2)c2ccccc12	-2%	.	2%	1%	.	.	.	.	.
COc1ccc(OC)c(-c2csc(NC(=O)c3ccc(F)cc3)n2)c1	-3%	22µM*	-21%	14%	-9%[10.4 µM]	-17%	3%	6%	2%
O=C(O)Cn1nnnc1-c1ccc(F)cc1	0%	8%	-28%	?	.	.	.	.	.
Cc1cnc(C(=O)Nc2nccs2)cn1	-9%	20µM*	-6%	-3%	-9%	18%	3%	2%	11%
O=C(N/N=C/c1ccccn1)c1cc(-c2ccccc2)nc2ccccc12	2%	14µM*	6%	6%	24%	?	10%	7%	-2%
CC(=O)c1c(C)oc2c(Cl)cc(NS(=O)(=O)c3cc(C)c(C)cc3C)cc12	7%	.	.	-1%	.	.	.	.	.
CCOC(=O)C1=C(CN2CCN(c3cc(C)ccc3C)CC2)NC(=O)NC1c1ccccc1 (stereo unspecified)	-12%	.	.	-1%	.	.	.	.	.
COc1ccc(OC)c(/C=N/NC2=NS(=O)(=O)c3ccccc32)c1	-2%	16µM*	-27%	-10%	-17%[10.4 µM]	-4%	1%	8%	10%
[NH-]c1ncnc2c1N=C[N+]2=CC=CCO	1%	8.9µM*	-14%	?	-10%[38.3 µM]	8%	2%	6%	11%
CCn1c(CSc2nnc(-c3cccnc3)n2-c2ccccc2C)nc2cc(C(=O)O)ccc21	-5%	7.9µM*	-10%	2%	39%	10%	?	-20%	-18%
Cc1ccc(CN2CCN(Cc3ccco3)CC2)cc1	-15%	16µM*	-15%	0%	-6%	2%	-2%	7%	-18%
CC(=O)Nc1ccc2nc3c(=O)n(C)c(=O)n(C)c3nc2c1	5%	18µM*	-8%	-13%	13%	-22%	?	?	40µM*
Cc1ccc(NC(=S)N2CCC(c3ccc(C)cc3)C2)cc1 (stereo unspecified)	-3%	16µM*	-38%	3%	-3%[10.4 µM]	-15%	11%	7%	18%
CN(CCCCCCN(C)Cc1ccccc1O)Cc1ccccc1O	-1%	28µM*	-12%	0%	?	-9%	2%	3%	6%
CCc1ccc(OCCCSc2nc(-c3ccc(C(C)(C)C)cc3)nc3cc(=O)[nH]n23)cc1	?	.	.	3%	.	.	.	.	.
O=C(CN1CCN(C2CCCCC2)CC1)c1c[nH]c2ccccc12	5%	-1%	-28%	-3%	.	.	.	.	.
CC(=O)N1CCC2(CC1)CN(c1ccccc1)C2	.	-3%	.	.	.	.	.	.	.
COc1ccc(NC(=O)Nc2ccc(N3CCOCC3)c3nonc23)c(OC)c1	?	5µM*	1%	-1%	?	-11%	-20%	-4%	-2%
COc1ccccc1C(=O)OC(C)CN1CCN(C)CC1 (stereo unspecified)	0%	32µM*	-5%	-30%	-5%[10.4 µM]	3%	6%	2%	-12%
